# Assay outcomes deposited in PubChem by several laboratories.
# A selection: hits, their analogues and other compounds. The true share with any hit is near 9.6%.
# HCT116 PTEN-null: growth suppression of PTEN-null HCT116, primary screen, cell-based, CellTiter-Glo; HCT116 PTEN-null viability, 60 h; hits give low values; viability, % at 10 µM; 140,000 compounds, 1.2% hits; AID 827, 2007;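 active means viability at or below a set limit, 4 SD under the median of all tested compounds, cut at about 3.7% in these data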;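 further: PTEN knockout HCT116 line with beta catenin targeted HCT116 as companion control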
# Lmaj promast: Leishmania major promastigote growth inhibition, primary screen. Leishmania major promastigotes, resazurin fluorescence viability. inhibition, % at 10 µM. 200,000 compounds, 9% hits; in the data active means inhibition above about 50%;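 further: promastigotes grown with compound for 44 hours at 28 °C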
# Ins promoter up: insulin promoter activators in MIN6 cells, imaging, high-content screening, mouse beta cells. z-score at 5 µM. MIN6 insulin promoter-GFP reporter; hits give high values. AID 1625, 2009. 190,000 compounds, 0.3% hits;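 active means z-score above 3 at 5 µM with at least 500 cells counted in the well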
# bCat KO growth: primary screen for growth suppressors in beta-catenin knockout HCT116 cells (colon tumor, human); HCT116 beta-catenin knockout viability, CellTiter-Glo, 60 h; hits give low values; viability, % at 10 µM; 140,000 compounds, 1.5% hits; AID 818, 2007;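 active means viability at or under a set limit, the compound median less 4 SD, cut at about 6% in these data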;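 further: 0% = Hyamine 1622 control at 20 µM and 100% = untreated cell control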
# Autophagy mod: autophagy modulators in MEF cells, primary screen, imaging, high-content, MEF GFP-LC3; 190,000 compounds, 0.98% hits; MEF GFP-LC3 puncta imaging; test concentration mostly 10 µM; calls only at 10 µM (by protocol);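 active means percentage of spot-positive cells more than 3 SD above its plate mean, without a fluorescence outlier flag or 80% toxicity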;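 further: spot-positive cell cutoff set from DMSO-treated cells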
# INS promoter inh: inhibitors of insulin promoter-driven GFP, primary screen, imaging, TRM-6 cells (human fetal islet line), eGFP reporter, cell count; 130,000 compounds, 0.9% hits; AID 1273, 2008; reporter expression induced with tamoxifen; inhibition, % at 2 µM;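 active means inhibition above the mean plus 3 SD, with well images judged a real hit on visual review, cut at about 60% in these data, passing the limit was not always enough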
# An asterisk follows results filed as active; i = inactive; x = not tested or not shown; + = active, no number.
SMILES,HCT116 PTEN-null,Lmaj promast,Ins promoter up,bCat KO growth,Autophagy mod,INS promoter inh
Cc1ccc(S(=O)(=O)NCCC(=O)Nc2cccc(Cl)c2)cc1,101.3,52.3*,-0.35,97.2,i,-56.7
O=S(=O)(NCC(c1cccnc1)N1CCN(c2ccc(F)cc2)CC1)c1cccs1 (configuration not stated),85.9,87.4*,-1.61,86.5,i,28.6
Oc1c(C=Nc2cccc3cccnc23)sc2ccccc12,3.8*,99.2*,2.69,3.0*,+,-207.1
CCOc1ccc(NCC(=O)Nc2ccc(Cl)cc2C)cc1,73.8,29.7,x,73.0,i,10.0
Cc1ccc(S(=O)(=O)N/N=C\c2ccc3c(c2)OCO3)cc1,96.0,-5.4,-0.47,89.7,i,4.2
O=C(NCC1COc2ccccc2O1)c1ccccc1 (configuration not stated),81.5,-1.7,0.57,87.5,i,-257.1
COc1ccc(Nc2nc(N3CCCC3)nc(N3CCCC3)n2)c(OC)c1,87.9,48.9,x,88.4,i,-30.6
COCCn1c(-c2ccc(Cl)cc2)cnc1SCC(=O)NCCc1ccc(OC)c(OC)c1,59.6,70.5*,-1.31,47.9,i,-44.4
COc1cccc(CN2CCCC(C(=O)c3ccc4c(c3)OCO4)C2)c1OC (configuration not stated),x,90.4*,-0.49,x,i,33.3
Nc1c(C(=O)Nc2ccccc2)sc2nc(-c3ccco3)ccc12,61.3,11.6,0.73,70.2,i,80.0*
COCCCNC(=O)/C(C#N)=C1\N=C(NC(=O)c2cccs2)c2ccccc21,x,x,0.11,x,x,x
O=S(=O)(NC1CCN(Cc2ccccc2)CC1)c1ccc2ccccc2c1,x,88.9*,-0.22,x,i,x
Cc1[nH]n(C2=NCCS2)c(=O)c1N=Nc1cccc(C(F)(F)F)c1,x,99.2*,-3.11,x,i,-123.5
COc1ccc(CCNC(=O)CN2C(=O)c3cccc4cccc(c34)C2=O)cc1OC,x,-3.1,0.53,x,i,x
CC1=CC(C)(C)Nc2ccc(OC(=O)CN3C(=O)c4ccccc4C3=O)cc21,1.5*,100.5*,2.29,1.4*,i,x
COc1ccc(CCN2CC(C(=O)Nc3cccc(C(C)=O)c3)CC2=O)cc1OC (configuration not stated),x,-4.2,0.09,x,+,x
CN(c1ccccc1)S(=O)(=O)c1ccc(C(=O)Nc2nccs2)cc1,95.9,5.1,0.64,88.8,i,x
COCCNC(=O)COc1ccccc1Cl,92.8,-9.0,0.06,89.7,x,x
COc1cc(C2C3=C(CC(C)(C)CC3=O)NC3=C2C(=O)c2ccccc23)ccc1O (configuration not stated),x,11.9,x,x,i,x
Cn1c(NC(=O)c2ccccc2NC(=O)C(C)(C)C)nc2ccccc21,35.2,77.2*,-0.31,38.7,x,x
CCn1nc([N+](=O)[O-])c2c(-c3nc4ccccc4o3)c(N)n(CCCOC)c2c1=O,x,-3.2,-0.07,x,+,42.9
Cc1nn(C)cc1/C=N/NC(=S)Nc1ccc(Cl)cc1Cl,83.7,-8.2,-0.11,96.9,i,-28.6
CN(C)CCNC(=O)c1cccc(NS(=O)(=O)c2ccc(Cl)c(Cl)c2)c1,x,-5.3,0.02,x,i,-60.0
CC(C)c1ccc(-c2c(C#N)c(N)nc(SCC(=O)N3CCCCCC3)c2C#N)cc1,98.6,51.3*,-1.88,81.5,i,6.8
OCCC1CN(Cc2ccc(Oc3ncccn3)cc2)CCN1C1CCCCC1 (configuration not stated),x,x,0.02,x,x,x
SMILES,HCT116 PTEN-null,Lmaj promast,Ins promoter up,bCat KO growth,Autophagy mod,INS promoter inh
CN1CCN(C(=O)c2ccc3nc(-c4ccccc4)c(-c4ccccc4)nc3c2)CC1,x,4.9,1.46,x,i,x
O=C(/C=C/c1ccc(F)cc1)N1CCCc2ccccc21,x,9.2,-0.15,x,i,-48.1
CC1=C(C(=O)Nc2cccnc2)C(c2cccnc2)n2nc(-c3cccs3)nc2N1 (configuration not stated),95.6,83.8*,0.19,97.2,i,37.5
CC1CC(C)CN(C(=O)/C=C/c2ccc([N+](=O)[O-])s2)C1 (configuration not stated),x,98.0*,-0.03,x,i,-35.3
O=C(COC(=O)c1ccc(Cl)nc1)Nc1cc(S(=O)(=O)N2CCCCC2)ccc1Cl,x,-10.0,-0.2,x,i,x
Cc1cc(/C=N/n2cnnc2)c(C)n1-c1ccc(OCc2ccc(Cl)cc2Cl)cc1,4.0,97.6*,x,3.7*,i,0.0
